Results on 40 compounds are retold here after PubChem BioAssay (NCI).

This is part of a sample that, as a whole, favours compounds with a hit. Of some 83,000 tested, about 20% had one in any assay.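 48-hour exposure, single concentration, 96-well plates; percent growth endpoint where 0 means no net growth. Active: below 10.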 Activity calls are given as the source filed them.

For this assay, the system named is MDA-MB-468 breast. Nature of the assay: NCI-60 one-dose screen, 48 h (100 = growth as untreated, 0 = no growth, -100 = all killed). Particulars: 10 µM unless noted.
In the case of `S=C=Nc1ccc(N2CCOCC2)cc1`, the growth was 87% (inactive).

Turning to `Nc1n[nH]c2cc(F)c([C@@H]3Nc4ccc5[nH]ncc5c4[C@H]4C5CCC(C5)[C@@H]34)cc12` (stereo not given in full), the growth was -11.7% (active).

With `O=C1CC(c2nc3ccccc3[nH]2)CN1C1CCCCC1` (stereo not given), the growth was 110% (inactive).

With `CC(C)(C)c1[nH]nc2c1C(c1cc3ccccc3[nH]c1=O)Nc1cc(C(=O)OCc3ccccc3)ccc1N2` (stereo not given), the growth is 43.7% (inactive).

Turning to `Cc1ccc(N)c(S(=O)(=O)O)c1`, the growth is 82.6% (inactive).

In the case of `CC1=C(C(=O)OCC2CCN(C(=O)OC(C)(C)C)CC2)[C@@H](c2cccc(C#N)c2)C2=C(CC(C)(C)CC2=O)N1`, the growth is 52.2% (inactive).

With `CCCn1c2cc(OCc3cn(-c4ccc(Br)cc4)nn3)ccc2c2ccnc(C)c21`, the growth is 25.6% (inactive).

Consider `COc1ccccc1CNCCCCCCCCCCCCN1C(=O)c2ccc3c4c(ccc(c24)C1=O)C(=O)N(CCCCCCCCCCCCNCc1ccccc1OC)C3=O`, for which the growth was -8.04% (active).

With `COc1cc2cc(NCc3ccc(OC(F)F)cc3)nc(C)c2cc1OC`, the growth is 64.4% (inactive).

Take `C=C(C)[C@@H]1CC[C@]2(C(=O)NCCNCCN)CC[C@]3(C)[C@H](CC[C@@H]4[C@@]5(C)C/C(=C/c6ccncc6)C(=O)C(C)(C)[C@@H]5CC[C@]43C)[C@@H]12`: the growth was 80.3% (inactive).

Consider `CCC(C)[C@H](NC(=O)NC(=O)NC(=O)CI)C(=O)OC` (stereo not given in full), for which the growth was 86.4% (inactive).

As for `C=CCn1c(SCC(=O)Nc2cccc(C(=O)/C=C/c3cc(OC)c(OC)c(OC)c3)c2)nc2ccccc2c1=O`, the growth is 35.3% (inactive).

For the compound `N#CSCC1CC(O)(c2ccccc2)CC(c2ccc(Cl)cc2)O1` (stereo not given), the growth was 47.3% (inactive).

Take `COC(=O)[C@H](Cc1cn(C)cn1)NC(=O)[C@H](C)NC(=O)Nc1cc(C(F)(F)F)cc(C(F)(F)F)c1`: the growth is -82.8% [100 µM] (active).

`COc1ccc(C2CC(c3cccc(Nc4ccncc4)c3)=NN2c2ccc(Cl)cc2)cc1` (stereo not given): the growth was 45.3% (inactive).

For the compound `C=C(C)[C@@H]1CC[C@]2(COCCC#N)CC[C@]3(C)[C@H](CC[C@@H]4[C@@](C)(CCCNCCC#N)[C@H](C(=C)C)CC[C@]43C)[C@@H]12`, the growth is 16.3% [100 µM] (inactive).

`CCCCNC(=O)c1ccc2c(c1)nc(-c1ccccc1)n2C1CCCCC1`: the growth is 123% (inactive).

Regarding `O=C1C=C(SCCO)C(=O)c2ccccc21`, the growth was -42.6% (active).

For the compound `COc1cc(C(=O)c2c(-c3ccccc3)oc3ccccc23)cc(OC)c1O`, the growth is 0.857% (active).

Regarding `COc1ccc(/C=C2/SC(=O)N(CC(=O)N3CCN(c4cc5c(cc4F)c(=O)c(C(=O)O)cn5C4CC4)CC3)C2=O)cc1`, the growth is 108% (inactive).

`NC(=S)NS(=O)(=O)c1ccc(N)cc1`: the growth is 96.5% (inactive).

In the case of `O=C1NC(=C(Cl)Cl)/C(=N/S(=O)(=O)NCCc2c[nH]c3ccccc23)N1`, the growth is -3.27% (active).

With `c1cc[n+](Cc2c3ccccc3cc3c2ccc2ccccc23)cc1`, the growth is -40.5% (active).

Turning to `O=C1NC(=C(Cl)Cl)/C(=N/S(=O)(=O)N2CCCCC2)N1`, the growth was -38% (active).

For `c1ccc2cc(C[n+]3ccn(CCCCCCCn4cc[n+](Cc5ccc6ccccc6c5)c4)c3)ccc2c1`, the growth was -2.76% (active).

As for `O=C(Nc1ccccc1C(=O)N/N=C(\c1ccccc1)c1ccccn1)c1ccccc1`, the growth was -19.4% (active).

Regarding `CC(=O)N(C)N=Nc1ccc(C)cc1`, the growth was 104% (inactive).

As for `CCC1=C(c2ccc(OC)cc2)C(C)Oc2cc(OC(C)=O)ccc21` (stereo not given), the growth was -14.1% (active).

As for `OC(c1cc2cc(Br)ccc2c2cc(Br)ccc12)C1CCCCN1` (stereo not given), the growth was -83.1% (active).

For the compound `CCCCN(CCCC)C(=O)[C@H](CC)[C@@H]1CC[C@@H](C)[C@@H]([C@H](C)[C@@H](O)[C@@H](C)C(=O)[C@H](CC)C2O[C@]3(C=C[C@@H](O)[C@]4(CC[C@@](C)([C@H]5CC[C@](O)(CC)[C@H](C)O5)O4)O3)[C@H](C)C[C@@H]2C)O1` (stereo not given in full), the growth was -22.1% (active).

In the case of `CCN(CC)CCCN1C(=O)c2c(c(C)c3c(oc4ccc(OC)cc43)c2C)C1=O`, the growth is 103% (inactive).

As to `C#CCC(C)(O)/C=C/C1=C(C)CCCC1(C)C` (stereo not given), the growth was 87.3% (inactive).

For `CC(=O)O[C@H]1Cc2c([nH]c3ccccc23)[C@@H](c2ccc(Cl)cc2)N1C(=O)CCNC(C)(C)C`, the growth was 8.31% (active).

For the compound `CC(=O)OC[C@H]1OC(Sc2sc(C(=O)c3ccc(C)cc3)c(N)c2-c2nc3ccccc3s2)[C@H](OC(C)=O)[C@@H](OC(C)=O)[C@@H]1OC(C)=O` (stereo not given in full), the growth was 75.4% (inactive).

Regarding `ClC(Cl)c1nc(-c2cccs2)n2nc(-c3ccccc3)cc2n1`, the growth was -56.4% (active).

In the case of `C=CC(=O)Nc1cccc(Nc2nc(SC)nc(-c3cccc([N+](=O)[O-])c3)c2C#N)c1`, the growth is 55.9% (inactive).

With `O=C1Nc2ccccc2/C1=N\c1nnc(-c2ccccc2)o1`, the growth was 69.6% (inactive).

Take `NC1=C(Cl)C(=O)c2ccc(S(N)(=O)=O)cc2C1=O`: the growth was -92.4% (active).

With `Cn1cccc1-c1nc2c3c(ccc2[nH]1)C(=O)c1ccccc1C3=O`, the growth was 10.9% (inactive).

`COc1cc2c(cc1OC)-c1ccc3cc4c(cc3c1N(CCN(C)C)C2)OCO4`: the growth was -30.4% (active).
